Data from PubChem BioAssay (Tox21).
Results filed as inconclusive are left out. Active and inactive are the calls of the source. Unless noted, the call rests on the fitted dose curve; in most records, active means well fitted curve in the direction sought with a large enough effect in the repeat runs; inconclusive means weak or mixed curves; inactive means no such curve, though single readings can be large; an effect the other way counts as inactive or inconclusive.

Key:
[1] = target: Retinoic acid receptor RXR-alpha (Homo sapiens) (UniProt P19793); experiment: qHTS assay to identify small molecule agonists of the RXR signaling pathway (AID 1159527; calls by dose curve; further: nearly all actives have a fitted effect of over 35% in size)
Summary of the method: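 GeneBLAzer RXR-alpha-UAS-bla HEK 293T cells in 2% charcoal-stripped FBS medium were exposed to compounds for 16 hr at 37 C in agonist mode. Beta-lactamase reporter read as 460/530 nm FRET ratio after 2 hr substrate loading.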

[2] = qHTS assay to identify small molecule agonists of the RXR signaling pathway - cell viability counter screen (AID 1159529); further: series mostly up to about 77 µM; nearly all actives have a fitted effect of over 50% in size
Summary of the method: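 RXR-alpha-UAS-bla HEK 293T cells in medium with 2% charcoal-stripped FBS were pre-incubated 5 hr, then compound-treated 16 hr at 37 C. Viability was read by CellTiter-Glo luminescence in the same wells as the beta-lactamase assay, with tetraoctyl ammonium bromide as positive control.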

[3] = qHTS assay to identify small molecule antagonists of the retinoid acid receptor (RAR) signaling pathway - cell viability counter screen (AID 1159551); further: nearly all actives have a fitted effect of over 35% in size
Summary of the method: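 Cytotoxicity counter screen: ATP content quantified by CellTiter-Glo luminescence in C3RL4 cells treated 6 hr at 37 C with compound and retinol (1 uM final). Cells plated at 1,000/well and cultured overnight before dosing.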

[4] = qHTS assay to identify small molecule antagonists of the retinoic acid receptor (RAR) signaling pathway (AID 1159552; further: nearly all actives have a fitted effect of over 50% in size)
Summary of the method: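 Retinol signaling pathway inhibitors screened in C3RL4 RARE-luciferase reporter cells seeded overnight at 37 C, then compounds added with 1 uM (final) retinol as pathway substrate. After 6 hr at 37 C, luciferase luminescence read after 30 min at room temperature.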

[5] = qHTS assay to identify small molecule agonists of the retinoic acid receptor (RAR) signaling pathway (AID 1159553)
Summary of the method: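 Luminescence was measured 30 min after luciferase reagent addition at room temperature. Before that, C3RL4 reporter cells (1,000 per well, plated overnight) were treated with compound for 6 hr at 37 C and 5% CO2.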

[6] = qHTS assay to identify small molecule antagonists of the estrogen related receptor (ERR) signaling pathway from Tox21 library - cell viability counter screen (AID 1224834); further: nearly all actives have a fitted effect of over 30% in size
Summary of the method: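 CellTiter-Fluor fluorescence, read after 30 min at 37 C, measures viability of ERR cells. Cells plated at 2,000/well and incubated 6 h before pin-tool compound addition, then exposed 17.5 hours at 37 C.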

[7] = qHTS assay to identify small molecule agonists of the constitutive androstane receptor (CAR) signaling pathway - cell viability counter screen (AID 1224836); further: series mostly up to about 92 µM; nearly all actives have a fitted effect of over 45% in size
Summary of the method: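 HepG2 cells stably carrying hCAR and a CYP2B6-2.2kb reporter; 15-concentration compounds plus PK11195 (final 0.75 uM), 23 hr at 37 C/5% CO2. Viability read by CellTiter-Fluor fluorescence.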

[8] = qHTS assay to identify small molecule antagonists of the constitutive androstane receptor (CAR) signaling pathway - cell viability counter screen (AID 1224837); further: series mostly up to about 92 µM; nearly all actives have a fitted effect of over 45% in size
Summary of the method: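 Cytotoxicity counter-screen: CellTiter-Fluor fluorescence after 23 h compound exposure (15-point qHTS) in double-stable HepG2-CYP2B6-hCAR cells, with 50 nM CITCO added.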

[9] = target: Nuclear receptor subfamily 1 group I member 3 (Homo sapiens) (UniProt Q14994); experiment: qHTS assay to identify small molecule antagonists of the constitutive androstane receptor (CAR) signaling pathway (AID 1224838);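 further: HepG2 cells stably expressing hCAR with CYP2B6 luciferase reporter stimulated by CITCO; nearly all actives have a fitted effect of over 40% in size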
Summary of the method: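 Antagonism measured as luciferase signal (ONE-Glo, 30 min, room temperature) in CAR-stimulated cells: HepG2-CYP2B6-hCAR double-stable line exposed 24 hr at 37 C to compound in a 15-point series plus 50 nM CITCO.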

[10] = target: Nuclear receptor subfamily 1 group I member 3 (Homo sapiens) (UniProt Q14994); experiment: qHTS assay to identify small molecule agonists of the constitutive androstane receptor (CAR) signaling pathway (AID 1224839);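 further: HepG2 cells stably carrying human CAR and a CYP2B6 luciferase reporter; series mostly up to about 92 µM; nearly all actives have a fitted effect of over 15% in size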
Summary of the method: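 HepG2 cells stably co-transfected with hCAR and a CYP2B6-2.2kb luciferase reporter; compounds at 15 concentrations with 0.75 uM PK11195 present. After 24 hr at 37 C, luciferase read by ONE-Glo luminescence.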

[11] = qHTS assay to identify small molecule antagonists of the estrogen related receptor signaling pathway with the pleiotropic PPARgamma coactivator (PGC) from Tox21 10K library - cell viability counter screen (AID 1224840; active means well fitted cell-killing curve with a large enough effect in the repeat runs, not every such curve was filed as active; further: nearly all actives have a fitted effect of over 40% in size)
Summary of the method: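 Counter-screen for cytotoxicity: after 17.5 h compound exposure at 37 C, CellTiter-Fluor reagent added to PGC/ERR cells for 30 min and fluorescence read. Cells were seeded at 2,000 per well 6 h before dosing.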

[12] = qHTS assay to identify small molecule antagonists of the estrogen related receptor signaling pathway with the pleiotropic PPARgamma coactivator (PGC) from Tox21 10K library (AID 1224841; call rule not given here; further: series mostly up to about 92 µM; actives are mostly falling curves and most rising ones were filed inactive; nearly all actives have a fitted effect of over 50% in size)
Summary of the method: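 Luminescence (One-Glo, 30 min at room temperature) after 18 h compound treatment at 37 C of PGC/ERR reporter cells plated at 2,000 cells/well and settled 6 h beforehand.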

[13] = qHTS assay to identify small molecule agonists of the estrogen related receptor signaling pathway with the pleiotropic PPARgamma coactivator (PGC) from Tox21 10K library (AID 1224842); further: nearly all actives have a fitted effect of over 15% in size
Summary of the method: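 Luminescence from One-Glo (30 min, room temperature) measured after PGC/ERR cells had 18 h at 37 C with pinned compound (23 nL in DMSO). Cells had been seeded at 2,000 per well and pre-incubated 6 h.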

[14] = qHTS assay to identify small molecule antagonists of the estrogen related receptor (ERR) signaling pathway (AID 1224819; further: series mostly up to about 46 µM; nearly all actives have a fitted effect of over 50% in size)
Summary of the method: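 LOPAC library screened for antagonism as reduced One-Glo luminescence in ERR reporter cells (2,000/well). Compounds were added after 6 h pre-incubation and left 18 h at 37C; reading followed a 30 min room-temperature reagent step.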

[15] = qHTS assay to identify small molecule agonists of the estrogen related receptor (ERR) signaling pathway (AID 1224820)
Summary of the method: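 After 6 h plating (2,000 cells/well) and 18 h compound treatment at 37 C, ERR cells were lysed with One-Glo and luminescence read after 30 min at room temperature.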

[16] = tested on: estrogen-related receptor alpha (ERRalpha) with PGC-1alpha coactivator, human; experiment: qHTS assay to identify small molecule antagonists of the estrogen related receptor signaling pathway with the pleiotropic PPARgamma coactivator (PGC) (AID 1224821; calls by dose curve)
Summary of the method: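 Luminescence from One-Glo luciferase reagent (30 min, room temperature) measured after 18 h compound treatment at 37 °C. Cells carry the PGC/ERR reporter and were seeded 6 h prior to dosing.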

[17] = qHTS assay to identify small molecule antagonists of the estrogen related receptor signaling pathway with the pleiotropic PPARgamma coactivator (PGC) cell viability counter screen (AID 1224822; further: series mostly up to about 46 µM)
Summary of the method: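 Viability counter-screen read by fluorescence intensity after 30 min with CellTiter-Fluor at 37 C; PGC/ERR reporter cells were exposed to compounds for 17.5 h at 37 C following a 6 h preincubation.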

[18] = qHTS assay to identify small molecule agonists of the estrogen related receptor signaling pathway with the pleiotropic PPARgamma coactivator (PGC) (AID 1224823)
Summary of the method: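 Luminescence from One-Glo reagent (30 min, room temperature) was read after 18 h compound treatment at 37 C of PGC/ERR cells plated 6 h beforehand; compounds delivered in DMSO by pin tool.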

[19] = target: Luciferin 4-monooxygenase (Photinus pyralis) (UniProt P08659); experiment: qHTS assay to identify small molecule inhibitors of firefly luciferase (AID 1224835); further: series mostly up to about 120 µM; nearly all actives have a fitted effect of over 25% in size
Summary of the method: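 Inhibition of purified Photinus luciferase is measured by luminescence. Substrate levels (D-luciferin, ATP) sit at their KM values. Each compound is tested in a concentration series.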

[20] = qHTS assay to identify small molecule antagonists of the estrogen related receptor (ERR) signaling pathway - cell viability counter screen (AID 1224818);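 further: series mostly up to about 46 µM; viability measured after 17.5 h of compound exposure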
Summary of the method: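 Cytotoxicity counter screen: fluorescence from CellTiter-Fluor, added after 17.5 h compound exposure at 37 C and read 30 min later. ERR cell line seeded at 2,000 cells/well, preincubated 6 h before dosing.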
On the % scale 0 is the no-effect control and ±100 the full control effect.

Sequence of Luciferin 4-monooxygenase (Photinus pyralis) (P08659 whole entry, looked up): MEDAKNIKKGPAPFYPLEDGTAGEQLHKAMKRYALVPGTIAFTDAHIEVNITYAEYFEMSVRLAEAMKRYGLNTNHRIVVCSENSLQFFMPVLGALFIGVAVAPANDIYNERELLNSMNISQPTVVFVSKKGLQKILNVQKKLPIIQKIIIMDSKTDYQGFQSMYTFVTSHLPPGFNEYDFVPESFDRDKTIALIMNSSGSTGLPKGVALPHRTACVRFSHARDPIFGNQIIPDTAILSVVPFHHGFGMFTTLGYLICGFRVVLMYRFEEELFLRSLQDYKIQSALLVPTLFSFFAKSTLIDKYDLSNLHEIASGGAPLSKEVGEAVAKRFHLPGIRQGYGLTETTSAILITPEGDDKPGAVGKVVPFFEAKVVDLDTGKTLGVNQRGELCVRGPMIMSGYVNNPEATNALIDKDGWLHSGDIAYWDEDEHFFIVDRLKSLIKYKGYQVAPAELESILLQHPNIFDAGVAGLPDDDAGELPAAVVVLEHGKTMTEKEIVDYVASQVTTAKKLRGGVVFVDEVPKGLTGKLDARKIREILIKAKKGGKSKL
Sequence of Nuclear receptor subfamily 1 group I member 3 (Homo sapiens) (Q14994 whole entry, looked up): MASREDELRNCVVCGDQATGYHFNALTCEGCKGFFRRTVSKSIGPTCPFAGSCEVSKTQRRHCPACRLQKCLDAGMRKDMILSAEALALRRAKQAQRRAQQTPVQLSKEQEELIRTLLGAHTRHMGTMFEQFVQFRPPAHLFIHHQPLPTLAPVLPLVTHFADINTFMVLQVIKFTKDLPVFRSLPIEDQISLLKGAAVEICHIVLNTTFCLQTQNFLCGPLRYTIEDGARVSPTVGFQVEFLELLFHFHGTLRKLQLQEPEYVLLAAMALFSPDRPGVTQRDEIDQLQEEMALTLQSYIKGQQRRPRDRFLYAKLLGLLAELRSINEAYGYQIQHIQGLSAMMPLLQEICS
Sequence of Retinoic acid receptor RXR-alpha (Homo sapiens) (P19793 whole entry, looked up): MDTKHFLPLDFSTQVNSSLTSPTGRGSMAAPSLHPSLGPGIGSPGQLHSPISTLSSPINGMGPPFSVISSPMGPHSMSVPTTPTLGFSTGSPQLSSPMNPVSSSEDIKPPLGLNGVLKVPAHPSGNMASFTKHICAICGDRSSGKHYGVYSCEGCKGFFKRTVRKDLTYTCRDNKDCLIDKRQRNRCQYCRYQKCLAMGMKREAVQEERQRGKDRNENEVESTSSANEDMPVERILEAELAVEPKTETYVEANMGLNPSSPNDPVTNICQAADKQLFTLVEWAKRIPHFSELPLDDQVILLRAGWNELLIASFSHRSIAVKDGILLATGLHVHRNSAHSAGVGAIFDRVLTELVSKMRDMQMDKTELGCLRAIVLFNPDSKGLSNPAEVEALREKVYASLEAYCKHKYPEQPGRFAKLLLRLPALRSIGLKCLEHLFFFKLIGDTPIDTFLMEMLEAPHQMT

N[C@H]1CN(c2c(F)cc3c(=O)c(C(=O)O)cn(C4C[C@H]4F)c3c2Cl)CC12CC2 (stereo partly specified)
inactive: Potency [1] | Potency [2] | outcome [3] | Potency [4] | Potency [5] | Potency [6] | Potency [7] | Potency [8] | Potency [9] | Potency [10] | Potency [11] | Potency [12] | outcome [13]

C[C@H]1C[C@@H](O)CC(C)(C)C1
inactive: Potency [1] | Potency [2] | outcome [3] | Potency [4] | Potency [5] | Potency [6] | Potency [7] | Potency [8] | Potency [9] | Potency [10] | Potency [12]

Cc1cccn2c(=O)c(-c3nnn[nH]3)cnc12
inactive: Potency [1] | Potency [2] | activity change, negative = cytotoxicity [3] 2.52% [at 19 µM] | activity, negative = inhibition [4] 1.95% [at 19 µM] | Potency [5] | viability change, negative = cytotoxic [6] 0.715% [at 19 µM] | viability change, negative = cytotoxic [7] 10.1% [at 19 µM] | activity change, negative = cytotoxicity [8] -0.444% [at 19 µM] | activity, negative = inhibition [9] -0.816% [at 19 µM] | activation [10] 2.7% [at 19 µM] | activity, negative = inhibition [12] 13.5% [at 19 µM] | activation [13] 4.84% [at 19 µM]

CC(=O)N(CC(O)CO)c1c(I)c(C(=O)NCCO)c(I)c(C(=O)NCC(O)CO)c1I (stereo unspecified)
inactive: Potency [1] | Potency [2] | outcome [3] | Potency [4] | Potency [5] | Potency [6] | Potency [7] | Potency [8] | Potency [9] | Potency [10] | Potency [11] | Potency [12] | outcome [13]

CCCCCSCCCCC
inactive: Potency [1] | Potency [2] | outcome [3] | Potency [4] | Potency [5] | Potency [6] | Potency [7] | Potency [8] | Potency [9] | Potency [10] | Potency [11] | Potency [12]

COC(=O)c1ccc(C)cc1C1=NC(C)(C(C)C)C(=O)N1 (stereo unspecified)
inactive: Potency [1] | Potency [2] | outcome [3] | Potency [4] | Potency [5] | Potency [6] | Potency [7] | Potency [8] | Potency [9] | Potency [10] | Potency [11] | Potency [12] | outcome [13]

NS(=O)(=O)c1ccccc1Cl
inactive: Potency [1] | Potency [2] | outcome [3] | Potency [4] | Potency [5] | Potency [6] | Potency [7] | Potency [8] | Potency [9] | Potency [10] | Potency [12] | outcome [13]

Cc1cccc(C)c1NC(=O)C(C)N (stereo unspecified)
inactive: Potency [1] | Potency [2] | outcome [3] | Potency [4] | outcome [14] | outcome [15] | outcome [16] | outcome [17] | outcome [18] | Potency [6] | Potency [19] | Potency [7] | Potency [8] | Potency [9] | Potency [10] | Potency [11] | Potency [12] | outcome [13]

CC(C)NCC(O)c1ccc(NS(C)(=O)=O)cc1 (stereo unspecified)
inactive: Potency [1] | Potency [2] | outcome [3] | Potency [4] | outcome [17] | Potency [6] | Potency [19] | Potency [7] | Potency [8] | Potency [9] | Potency [10] | Potency [11]

CCCCCCCCCCCC
inactive: Potency [1] | Potency [2] | outcome [3] | Potency [4] | Potency [5] | Potency [6] | Potency [7] | Potency [8] | Potency [9] | Potency [10] | Potency [12] | outcome [13]

OCCOc1ccc(OCCO)cc1
inactive: Potency [1] | Potency [2] | outcome [3] | Potency [4] | Potency [5] | Potency [6] | Potency [7] | Potency [8] | Potency [9] | Potency [10] | Potency [12]

CCn1ccnc1CC1COc2ccccc2O1 (stereo unspecified)
inactive: Potency [1] | Potency [2] | outcome [3] | Potency [4] | outcome [14] | outcome [15] | outcome [16] | outcome [17] | outcome [18] | Potency [6] | Potency [19] | Potency [7] | Potency [8] | Potency [9] | Potency [10] | Potency [11] | Potency [12] | outcome [13]

Cc1cnc(NS(=O)(=O)c2ccc(N)cc2)nc1
inactive: Potency [1] | Potency [2] | outcome [3] | Potency [4] | Potency [5] | Potency [6] | Potency [7] | Potency [8] | Potency [9] | Potency [10] | Potency [11] | Potency [12] | outcome [13]

Cc1ccc(C#N)cc1
inactive: Potency [1] | Potency [2] | outcome [3] | Potency [4] | Potency [5] | Potency [6] | Potency [7] | Potency [8] | Potency [9] | Potency [10] | Potency [11] | Potency [12] | outcome [13]

CC(=O)Nc1c(I)cc(I)c(C(=O)O)c1I
inactive: Potency [1] | Potency [2] | outcome [3] | Potency [4] | Potency [5] | Potency [6] | Potency [7] | Potency [8] | Potency [9] | Potency [10] | Potency [12]

Cc1[nH]c(=O)c(C#N)cc1-c1ccc2nccn2c1
inactive: Potency [1] | Potency [2] | outcome [3] | Potency [4] | outcome [17] | Potency [6] | Potency [7] | Potency [8] | Potency [9] | Potency [10] | Potency [11]

CCCN(CCC)CCc1cccc2c1CC(=O)N2
inactive: Potency [1] | Potency [2] | outcome [3] | Potency [4] | outcome [17] | Potency [6] | Potency [7] | Potency [8] | Potency [9] | Potency [10] | Potency [11]

CC[N+](C)(C)c1cccc(O)c1
inactive: Potency [1] | Potency [2] | outcome [3] | Potency [4] | outcome [20] | outcome [17] | Potency [6] | Potency [7] | Potency [8] | Potency [9] | Potency [10] | Potency [11]

N=c1nc(N2CCCCC2)cc(N)n1O
inactive: Potency [1] | Potency [2] | outcome [3] | Potency [4] | outcome [20] | outcome [17] | Potency [6] | Potency [19] | Potency [7] | Potency [8] | Potency [9] | Potency [10] | Potency [11]
